Measured values: PubChem BioAssay (EPA / NIEHS)
Active and inactive are the calls of the source. How the source made its calls: active means hit-call score of the fitted dose curve at least 0.9, where 1 is the maximum; inactive means score below 0.9.

How the values were obtained:
[1] = ATG_E_Box_CIS: Attagene CIS-FACTORIAL HepG2 Assay for human Enhancer Box (E-box) (AID 2282936); settings: HepG2 E-box cis-reporter transcription, actives raise or lower the signal
Summary of the method: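 Cells: HepG2 (human liver), transient MRTU transfection. Exposure 24 h. RNA → oligo(dT) RT → PCR → 6-FAM label → HpaI → CE. Activity fitted both directions relative to DMSO.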

[2] = ATG_M_61_CIS: Attagene CIS-FACTORIAL HepG2 Assay for M61 Transcription Factor (Internal Marker) (AID 2282937); settings: HepG2 Attagene CIS-FACTORIAL M61 internal marker reporter; actives raise or lower the signal
Summary of the method: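 Readout is reporter mRNA by RT-PCR, fluorescent primer extension and capillary electrophoresis, with gain or loss fitted relative to DMSO. Transfected HepG2 cells carrying endogenous-TF-driven cis reporters were exposed to chemicals for 24 hours.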

[3] = ATG_EGR_CIS: Attagene CIS-FACTORIAL HepG2 Assay for human Early Growth Response 1 (EGR1) (AID 2282938); settings: HepG2 Attagene CIS-FACTORIAL EGR reporter mRNA; actives raise or lower the signal
Summary of the method: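 After 24 h compound exposure, RNA from reporter-transfected HepG2 cells was reverse-transcribed, PCR-amplified, fluorescently labelled and resolved by capillary electrophoresis. EGR1 reporter transcript changes, up or down, were fitted against DMSO, reflecting endogenous transcription-factor activity.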

[4] = ATG_M_19_CIS: Attagene CIS-FACTORIAL HepG2 Assay for M19 Transcription Factor (Internal Marker) (AID 2282939); settings: HepG2 Attagene CIS-FACTORIAL M19 internal marker reporter; actives raise or lower the signal
Summary of the method: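 Transfect HepG2 with MRTU reporter library → dose chemical, 24 h → isolate total RNA, reverse-transcribe with oligo(dT) → PCR, 6-FAM label, HpaI cut (2 h, 37 C) → capillary electrophoresis. Bidirectional fit vs DMSO.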

[5] = ATG_Ets_CIS: Attagene CIS-FACTORIAL HepG2 Assay for human Erythroblast Transformation Specific (ETS) (AID 2282941); settings: HepG2 ETS cis-reporter transcription, actives raise or lower the signal
Summary of the method: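 HepG2 cells transiently transfected with cis-promoter reporter transcription units were dosed for 24 h; reporter mRNA was measured by RT-PCR, 6-FAM primer extension, HpaI digestion and capillary electrophoresis, with bidirectional fitting against DMSO baseline.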

[6] = ATG_FoxO_CIS: Attagene CIS-FACTORIAL HepG2 Assay for human Forkhead box O (FoxO) (AID 2282943); settings: HepG2 Attagene cis-reporter, FoxO element, mRNA; actives raise or lower the signal
Summary of the method: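 Endogenous transcription factor activity read from multiplexed cis-promoter reporter transcripts in transiently transfected HepG2, 24 h after dosing. Reporter RNA measured via RT-PCR plus capillary electrophoresis of FAM-labeled products; gain or loss relative to DMSO.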

[7] = ATG_GATA_CIS: Attagene CIS-FACTORIAL HepG2 Assay for human GATA Binding Protein (AID 2282944); settings: HepG2 GATA cis-element reporter, Attagene multiplex mRNA; actives raise or lower the signal
Summary of the method: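 Transient MRTU transfection, HepG2, 24 h compound exposure. Total RNA → oligo(dT) RT → PCR → 6-FAM primer extension → HpaI cut → CE. Bidirectional fit vs DMSO.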

[8] = ATG_GLI_CIS: Attagene CIS-FACTORIAL HepG2 Assay for human Zinc Finger Protein GLI1 (AID 2282945); settings: HepG2, Attagene cis-factorial reporter mRNA, GLI element; actives raise or lower the signal
Summary of the method: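 Bidirectional curve fits relative to DMSO, using reporter mRNA levels from RT-PCR plus capillary electrophoresis. Cells were HepG2 transiently carrying cis-regulated reporter constructs, harvested 24 h after dosing.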

[9] = molecular target: Hepatocyte nuclear factor 3-beta (Homo sapiens) (UniProt Q9Y261); experiment: ATG_FoxA2_CIS: Attagene CIS-FACTORIAL HepG2 Assay for human Forkhead box A2 (FOXA2) (AID 2282942); settings: HepG2 cis-reporter transcription factor activity, 24 h; actives raise or lower the signal
Summary of the method: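 Endogenous transcription factor activity is captured via cis-element-driven reporter transcripts in transfected HepG2. Total RNA taken at 24 h post-dosing; labelled RT-PCR products resolved by capillary electrophoresis. Gain or loss fitted versus DMSO.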

Measured: AC50

Hepatocyte nuclear factor 3-beta (Homo sapiens), sequence (Q9Y261 whole entry, looked up): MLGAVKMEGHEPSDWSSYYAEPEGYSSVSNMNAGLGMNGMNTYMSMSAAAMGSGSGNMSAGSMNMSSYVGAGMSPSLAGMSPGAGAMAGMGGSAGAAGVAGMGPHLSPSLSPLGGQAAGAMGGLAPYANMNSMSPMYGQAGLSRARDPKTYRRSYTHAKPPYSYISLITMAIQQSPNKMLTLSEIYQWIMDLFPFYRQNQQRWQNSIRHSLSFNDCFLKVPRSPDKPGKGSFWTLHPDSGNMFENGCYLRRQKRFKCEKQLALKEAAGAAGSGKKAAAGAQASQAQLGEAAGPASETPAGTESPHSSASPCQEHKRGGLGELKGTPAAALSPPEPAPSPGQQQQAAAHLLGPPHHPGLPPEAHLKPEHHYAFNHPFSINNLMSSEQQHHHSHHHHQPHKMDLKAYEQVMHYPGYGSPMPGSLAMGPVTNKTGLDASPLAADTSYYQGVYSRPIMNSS

CC(=NC#N)N(C)Cc1ccc(Cl)nc1
inactive: [1] | [2] | [3] | [4] | [5] | [6] | [7] | [8]

CCC(=NOC/C=C/Cl)C1=C(O)CC(C2CCOCC2)CC1=O (centres undefined)
inactive: [1] | [2] | [3] | [4] | [5] | [6] | [7] | [8]

CCC(=O)Nc1ccc(Cl)c(Cl)c1
inactive: [1] | [2] | [4] | [5] | [9] | [6] | [7] | [8]

C[Si](Cn1cncn1)(c1ccc(F)cc1)c1ccc(F)cc1
inactive: [2] | [4] | [5] | [6] | [7] | [8]
active: [1] 83.2 µM

CCOP(=O)(SC(C)CC)N1CCSC1=O (centres undefined)
inactive: [1] | [2] | [4] | [5] | [9] | [6] | [7] | [8]

CCOP(=S)(Oc1cnc(C(C)(C)C)nc1)OC(C)C (centres undefined)
active: [1] 27 µM | [8] 50 µM
inactive: [2] | [4] | [5] | [9] | [6] | [7]

CN(C)C(=O)Nc1cccc(C(F)(F)F)c1
inactive: [1] | [2] | [4] | [5] | [6] | [7] | [8]

CCCCN(CC)c1c([N+](=O)[O-])cc(C(F)(F)F)cc1[N+](=O)[O-]
inactive: [1] | [2] | [4] | [5] | [9] | [6] | [7] | [8]

CCOP(=S)(OCC)SCCSCC
inactive: [1] | [2] | [4] | [5] | [6] | [7] | [8]

FC(F)C(F)(F)OCC(Cn1cncn1)c1ccc(Cl)cc1Cl (centres undefined)
inactive: [1] | [2] | [4] | [5] | [6] | [7] | [8]

N#CSCSC#N
inactive: [1] | [2] | [4] | [5] | [6] | [7] | [8]

CCCOCC(=Nc1ccc(Cl)cc1C(F)(F)F)n1ccnc1
inactive: [1] | [2] | [4] | [5] | [9] | [6] | [7] | [8]

C[N+]1(C)CCCCC1
inactive: [1] | [2] | [4] | [5] | [9] | [6] | [7] | [8]

C#CC(C)(C)NC(=O)c1cc(Cl)cc(Cl)c1
inactive: [1] | [2] | [4] | [5] | [9] | [6] | [7] | [8]

CC(COc1ccc(Oc2ccccc2)cc1)Oc1ccccn1 (centres undefined)
inactive: [1] | [2] | [4] | [5] | [6] | [7] | [8]

C#CCC1=C(C)C(OC(=O)C2C(C=C(C)C)C2(C)C)CC1=O (centres undefined)
active: [1] 78.6 µM | [6] 90.3 µM | [7] 77.1 µM | [8] 73.2 µM
inactive: [2] | [4] | [5] | [9]

COP(=O)(NC(C)=O)SC (centres undefined)
inactive: [1] | [2] | [4] | [5] | [9] | [6] | [7] | [8]

C=C(C)[C@H]1Cc2c(ccc3c2O[C@@H]2COc4cc(OC)c(OC)cc4[C@@H]2C3=O)O1
inactive: [1] | [2] | [4] | [5] | [6] | [8]
active: [7] 1.21 µM

CC(C)N(C(=O)SCC(Cl)=C(Cl)Cl)C(C)C
inactive: [1] | [2] | [4] | [5] | [6] | [7] | [8]
